Experimental findings from PubChem BioAssay (NCATS) are described below.

Molecules are shown by their SMILES. Where “and” joins values, the source holds several entries; their conditions need not be identical. Identical values can stand only once. Records with an inconclusive call do not appear. Calls of active or inactive are those of the source. Calls follow the shape of the dose curve; as a rule, active = well fitted inhibition curve with a large enough effect; inconclusive = small, poorly fitted or top-dose-only effect; inactive = no such curve, though single readings can be large or run the other way.
Potency is read from the fitted curve at half-maximal effect.

In the test the target is Tyrosine-protein kinase Yes (Homo sapiens) (UniProt P07947). In words: qHTS for small molecule inhibitors of Yes1 kinase: Primary Screen (AID 686947). Also: nearly all actives have a fitted effect of over 60% in size. The following applies: Yes1 kinase biochemical qHTS inhibition; series mostly up to 76.9 µM. An excerpt: The Src family of non-receptor protein tyrosine kinases contains nine members, including Yes1, Src, Fyn, Lyn, and […]. These kinases have important roles in a variety of cellular functions, such as cell proliferation, survival, and differentiation. Src, the most well characterized member of this family, has been previously identified as a proto-oncogene. […] In melanoma, it has been shown that Yes1, and not other family members, such as Src, is functionally involved in the malignant phenotype. Additionally, a recent study examining the downregulation of Yes1 by shRNA found significant effects on cell survival/growth for basal-like and Her2-positive breast cancers. Despite the potential for Yes1 to be a target for the above-described cancers, there are very few reports on the identification of potent and selective inhibitors of Yes1 kinase. Antagonists of Yes1 would further elucidate Yes1 biology and help to confirm whether Yes1 is a viable target for therapeutic intervention in a variety of cancers.
Chain of Tyrosine-protein kinase Yes (Homo sapiens) (P07947 whole entry, looked up): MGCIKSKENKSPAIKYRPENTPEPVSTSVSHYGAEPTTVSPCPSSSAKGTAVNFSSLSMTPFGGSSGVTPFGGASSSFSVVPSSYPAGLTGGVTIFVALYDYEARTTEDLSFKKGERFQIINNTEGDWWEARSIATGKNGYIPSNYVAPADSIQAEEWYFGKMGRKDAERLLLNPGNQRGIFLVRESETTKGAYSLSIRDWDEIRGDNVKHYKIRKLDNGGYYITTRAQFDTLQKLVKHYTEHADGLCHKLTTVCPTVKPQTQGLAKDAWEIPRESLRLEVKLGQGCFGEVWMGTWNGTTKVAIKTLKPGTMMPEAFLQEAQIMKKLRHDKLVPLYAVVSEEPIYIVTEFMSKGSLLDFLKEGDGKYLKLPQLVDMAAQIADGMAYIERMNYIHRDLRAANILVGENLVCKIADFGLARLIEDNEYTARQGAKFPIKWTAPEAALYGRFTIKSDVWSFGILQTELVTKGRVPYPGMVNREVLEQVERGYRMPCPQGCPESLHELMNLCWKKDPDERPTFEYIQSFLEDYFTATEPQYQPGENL
A compound that inhibits Yes1 could be important for the treatment of various cancers in which Yes1 is highly expressed and can also be used as a tool compound to help further elucidate Yes1 biology. To that end, we have developed a sensitive HTS biochemical assay for Yes1 activity. This assay was screened against several small compound libraries to look for modulators of activity. Inhibition is the desired output for this assay.
NIH Molecular Libraries Probe Production Centers Network [MLPCN]
NIH Chemical Genomics Center [NCGC]
Two micoliter of Yes1 enzyme (columns 1-2, 5-48; Millipore, Billerica, MA) are dispensed into Greiner, white solid-bottom 1536-well assay plates; columns 3 and 4 receive buffer without Yes1 as a control for maximum inhibition. Compounds (23 nL) are then transferred via Kalypsys pin tool equipped with 1536-pin array (10 nL slotted pins, V&P Scientific, San Diego, CA). […] Following addition of compound and a 20 minute incubation, 1 uL of substrate (ATP and poly-E4Y from Sigma-Aldrich, St. Louis, MO) is added, and the biochemical reaction is allowed to progress for 60 minutes at room temperature. The production of ADP is then quantified by the ADP-Glo Kit (Promega, Madison, WI). First, 2 uL of the first kit reagent is added, and the reaction is incubated for 45 minutes; then, 4 uL of the second kit reagent are added and the reaction is incubated for 30 minutes at which time the luminescence is read on a Viewlux plate reader (Perkin-Elmer, Waltham, MA). The final concentration of reagents in the reaction are 4 nM Yes1, 0.1 mM ATP, 100 uM EGTA, 10 mM MgCl2, 0.3 mg/mL poly(E4Y), 50 mM Tris pH 7.5, 1 mM DTT, 150 mM NaCl, 0.01% Brij-35, and 5% glycerol. Data are normalized to DMSO-treated control columns with (maximum signal) and without (minimum signal) enzyme.
Background: Quantitative high-throughput screening tests each substance at several concentrations.
For `O=C(O)c1ccc(Oc2nccc(-c3c(-c4ccc(F)cc4)ncn3C3CCNCC3)n2)cc1`, the Potency result is “inactive”. In the case of `Cc1cc(-c2ccco2)cc(C)c1C=Cc1cncc(-c2nn[nH]n2)c1`, the Potency was 1.04 µM (active). The value for `COc1c(C(N)=O)cc(-c2ccc(Cl)cc2)cc1-c1ccc(S(N)(=O)=O)cc1` was 10.4 µM (active); that for `COc1cccc(Nc2nccc(-c3cnn4ncccc34)n2)c1` was “inactive”. Regarding `NC(=O)c1cccc(Nc2nccc(Nc3cccc4[nH]ncc34)n2)c1`, the Potency was 0.0292 µM (active).

Turning to `CCS(=O)(=O)c1ccc(OC)c(Nc2ncc(-c3cccc(C(C)=O)c3)o2)c1`, the Potency was 0.292 µM (active). The value for `COc1cc2c(cc1Nc1nc(Nc3ccsc3C(N)=O)c3cc[nH]c3n1)N(C(=O)CN(C)C)CCC2` was “inactive”; that for `COc1cc2ncn(-c3cc(OCc4cccs4)c(C(N)=O)s3)c2cc1OC` was 1.84 µM (active). For the compound `CCc1cccc(CC)c1C=Cc1cncc(C(=O)NC)c1`, the Potency is 26 µM (active). As for `CN(C)C(=O)OC1CNC(C#Cc2cc3ncnc(Nc4ccc(OCc5cccc(F)c5)c(Cl)c4)c3s2)C1` (stereo not given), the Potency was 8.23 µM (active) and 7.33 µM (active).

In the case of `Nc1ncnc2occ(-c3ccc(NC(=O)Nc4cccc(C(F)(F)F)c4)cc3)c12`, the Potency was 1.64 µM (active). With `NC(=O)c1sc(-n2cnc3cc(C(F)(F)F)ccc32)cc1OCc1ccccc1Br`, the Potency result was “inactive”.

In the case of `CCNC(=O)OC1CNC(C#Cc2cc3ncnc(Nc4ccc(OCc5cccc(F)c5)c(Cl)c4)c3s2)C1` (stereo not given), the Potency was 8.23 µM (active). As for `Nc1ccc(C#Cc2cncnc2Nc2ccc(OCc3cccc(F)c3)c(Cl)c2)cc1`, the Potency entry is “inactive”. Consider `CN1CCN(CCCNc2nc3ccc(Oc4ccc(NC(=O)Nc5cc(C(F)(F)F)ccc5F)cc4)cc3[nH]2)CC1`, for which the Potency result was “inactive”. With `Fc1cccc(COc2ccc(Nc3ncnc4sc(-c5ccco5)cc34)cc2Cl)c1`, the Potency result was “inactive”. To `CNC(=O)c1cc(-c2ccc(F)cc2)cc(-c2ccc(S(=O)(=O)N3CCCC3)cc2)c1N` belongs “inactive”; to `CCn1c(-c2nonc2N)nc2c(N3CCCC3)nccc21`, “inactive”; to `FC(F)(F)c1ccc(-c2nn3ncccc3c2-c2ccnc(Nc3ccc4c(c3)OCCO4)n2)cc1`, 2.6 µM (active). Turning to `COc1cc(N2CCN(C(C)C)CC2)ccc1Nc1nc(Nc2cccc(F)c2C(=O)O)c2cc[nH]c2n1`, the Potency entry was “inactive”. On to `NS(=O)(=O)c1ccc(N=Nc2c(O)[nH]c3ccc(C(=O)NCCc4cnc[nH]4)cc23)cc1`, for which the Potency was 2.6 µM (active). As for `CCn1c(-c2nonc2N)nc2ccncc21`, the Potency entry is “inactive”.

Regarding `O=C(OC1CNC(C#Cc2cc3ncnc(Nc4ccc5c(ccn5Cc5cc(F)ccc5F)c4)c3s2)C1)N1CCOCC1` (stereo not given), the Potency is 29.2 µM (active).

For the compound `COc1ccc2c(-c3ccnc(Nc4cccc(OC(F)(F)F)c4)n3)cnn2n1`, the Potency was 26 µM (active). For the compound `COc1cccc(-n2ncc3c(NN=Cc4ccc(S(C)(=O)=O)cc4)ncnc32)c1`, the Potency was 0.0923 µM (active). With `CC(C)c1ccc(Nc2nccc(-c3cnn4ncccc34)n2)cc1`, the Potency was 26 µM (active).

`COc1cccc(-n2nc(C)c3c(NN=C(C)c4ccncc4)ncnc32)c1`: the Potency entry was “inactive”. Regarding `COc1cccc(COc2cc(-n3cnc4ccccc43)sc2C(N)=O)c1`, the Potency entry was “inactive”. To `COc1cc(C=NNc2ncnc3c2cnn3C(C)C)ccc1O` belongs 0.184 µM (active). To `Clc1ccc(-c2nn3ncccc3c2-c2ccnc(Nc3ccccc3)n2)cc1` belongs 0.292 µM (active). Take `Oc1[nH]c2ccccc2c1C=Nc1ccc(-n2cncn2)cc1`: the Potency is 9.23 µM (active). With `CCn1c(-c2nonc2N)nc2cncc(C(=O)N3CCC(N)C3)c21` (stereo not given), the Potency result is “inactive”. The value for `CS(=O)(=O)CCNCc1ccc(-c2ccc3ncnc(Nc4ccc(OCc5ccccc5)c(Br)c4)c3c2)o1` was 2.32 µM (active); that for `NS(=O)(=O)c1ccc(Nc2cc(-c3ccc(O)c(F)c3)[nH]n2)cc1` was 5.82 µM (active); that for `NC(=O)c1cc(-c2ccc(F)cc2)cc(-c2ccncc2)c1N` was “inactive”. Take `CN1CCC(n2cnc(-c3ccc(F)cc3)c2-c2ccnc(N)n2)CC1`: the Potency was 18.4 µM (active).

For `Nc1ncnc2occ(-c3ccc(NC(=O)Nc4cc(C(F)(F)F)cc(C(F)(F)F)c4)cc3)c12`, the Potency was 3.68 µM (active). Consider `O=C1NC(=O)C(c2ccc(Cl)cc2)=C1Nc1ccc(Cl)c(C(=O)O)c1`, for which the Potency entry is “inactive”. As to `Cc1cc(O)cc(C)c1C=Cc1cncc(C(=O)N(C)C)c1`, the Potency is 23.2 µM (active). Consider `CC(=O)Nc1cccc(C#Cc2cncnc2Nc2ccc(OCc3cccc(F)c3)c(Cl)c2)c1`, for which the Potency is 23.2 µM (active).
